Test results: PubChem BioAssay (Tox21)
Records with an inconclusive call do not appear. A call without a number means that no potency is given here. Activity calls are given as the source filed them. The call rests on the fitted dose curve; in most records, active means well fitted cell-killing curve with a large enough effect in the repeat runs; inconclusive means weak or mixed curves, or effect the other way; inactive means flat fitted curve, though single readings scatter.

Test: qHTS assay to identify small molecule agonists of the TGF-beta/Smad signaling pathway - cell viability counter screen (AID 1346829); further: top concentration of the series differs between compounds; nearly all actives have a fitted effect of over 45% in size
Conditions: SBE-bla HEK293T viability, CellTiter-Glo luminescence, 5 h; series mostly up to 76.8 µM
Excerpt: National Center for Advancing Translational Sciences [NCATS]
NIH Chemical Genomics Center [NCGC]
U.S. Environmental Protection Agency [EPA]
National Institutes of Environmental Health Sciences [NIEHS]
National Toxicology Program [NTP]
U.S. Food and Drug Administration [FDA]
Transforming growth factor beta (TGF-beta) superfamily consists of a large number of structurally related dimeric proteins that act as hormones or local mediators in regulating a wide range of biological functions. This superfamily includes TGF-betas themselves, the bone morphogenetic proteins (BMPs) and the activins. These ligands induce oligomerization of serine/threonine receptor kinases and phosphorylate the cytoplasmic signaling molecules of Smad protein family. CellSensor SBE-bla HEK 293T cell line (Life Technologies, Carlsbad, CA), responsive to TGF-beta was used to screen Tox21 10K compound library for identification of agonists/antagonists of the Smad signaling pathway. This cell line contains a beta-lactamase reporter gene under control of the Smad binding element (SBE) stably integrated into HEK 293T cells. Also cytotoxicity of the compounds was tested in parallel by measuring the cell viability using CellTiter-Glo assay system in the same wells.
Tox21 Assay Protocol Summary:
SBE-bla HEK 293T cells were dispensed at 4,000/well in 6 uL of assay medium into black wall/clear-bottom 1536-well plates using a Multidrop Combi (ThermoFisher Scientific, Waltham, MA) dispenser. After the assay plates were incubated at 37 C and 5% CO2 for an overnight, 23 nL of compounds dissolved in DMSO, positive controls or DMSO only was transferred to the assay plate by a Pintool station (Kalypsys, San Diego, CA). The assay plates were incubated at 37 C and 5% CO2 for 5 hr. One uL of LiveBLAzer B/G FRET substrate (Life Technologies) was added using a Flying Reagent Dispenser (FRD, Aurora Discovery, San Diego, CA) and the plates were incubated at room temperature for 2 hr. Fluorescence intensity (405 nm excitation, 460 nm and 530 nm emissions) was measured using an Envision plate reader (PerkinElmer, Shelton, CT). For cytotoxicity read, 4 uL of CellTiter-Glo reagent (Promega Corporation, Madison, WI) was added to each well of the assay plates using FRD. After 30min incubation at room temperature, the luminescence intensity was measured using ViewLux plate reader (PerkinElmer).

Compound	Potency
C1COC1	inactive
O=C(CCc1ccc(O)cc1)c1c(O)cc(O)cc1O	inactive
CCOC(=O)/C=C/C(=O)OCC	inactive
COC(=O)CCS	inactive
CCC(=O)C1CC(C(C)C)CC=C1C (stereo not given)	inactive
Cc1ccco1	inactive
C=COCC(C)C	inactive
C/C=C\C/C=C/CCCCCCCCOC(C)=O	inactive
Clc1cc(Cl)nc(Cl)n1	inactive
CCCCCCC(C)(C)C(=O)O	inactive
CN(C(=O)CN(CCO)CC(=O)N(C)C(C)(C)Cc1ccccc1)C(C)(C)Cc1ccccc1	inactive
CC(CN(C)C)C(C)(O)Cc1ccc(Cl)cc1 (stereo not given)	inactive
Nc1cccc2c1CN(C1CCC(=O)NC1=O)C2=O (stereo not given)	inactive
CN1CC(=O)N2[C@H](c3ccc4c(c3)OCO4)c3[nH]c4ccccc4c3C[C@@H]2C1=O	inactive
CCCCN1CCCC1C(=O)Nc1c(C)cc(C)cc1C (stereo not given)	inactive
O=C1CCCCCCCCCCOCCCCO1	inactive
C[C@@H](O[C@H]1OCCN(Cc2n[nH]c(=O)[nH]2)[C@H]1c1ccc(F)cc1)c1cc(C(F)(F)F)cc(C(F)(F)F)c1	inactive
CC1CC(C)C(=O)C1=O (stereo not given)	inactive
CCCCCCCC/C=C\CCCCCCCCO	inactive
CCc1ccccc1	inactive

Compound	Potency
N#[N+]c1ccc2c(S(=O)(=O)[O-])cccc2c1O	inactive
O=[N+]([O-])c1cc(C2CCCCC2)c(O)c([N+](=O)[O-])c1	inactive
OC1(c2ccccc2)CCNCC1	inactive
CC(=O)OCC[N+](C)(C)C	inactive
CCC(C)(C)OC	inactive
OCCN1CCN(CCCN2c3ccccc3Sc3ccc(Cl)cc32)CC1	inactive
O=C1NCCN1CCO	inactive
CC(=O)c1ccc([N+](=O)[O-])cc1	inactive
COc1ccccc1Oc1c(NS(=O)(=O)c2ccc(C(C)(C)C)cc2)nc(-c2ncccn2)nc1OCCO	inactive
O=Cc1c2ccccc2c(Cl)c2ccccc12	inactive
Cc1ccc(CO)cc1	inactive
C=C1c2cccc(O)c2C(O)=C2C(=O)[C@]3(O)C(O)=C(C(N)=O)C(=O)[C@@H](N(C)C)[C@@H]3[C@@H](O)[C@H]12	inactive
CC(C)=CCC/C(C)=C/CC/C(C)=C/C(=O)OCC(=O)[C@@]1(O)CC[C@H]2[C@@H]3CCC4=CC(=O)C=C[C@]4(C)[C@H]3[C@@H](O)C[C@@]21C	inactive
COC(=O)C1=C(C)NC(C)=C(C(=O)O[C@@H]2CCCN(Cc3ccccc3)C2)[C@@H]1c1cccc([N+](=O)[O-])c1	inactive
c1ccc2c(c1)CCc1ccccc1N2	inactive
CCOC(=O)c1ccccc1C(=C1C=C(Br)C(=O)C(Br)=C1)c1cc(Br)c(O)c(Br)c1	inactive
CC(C)=CCC/C(C)=C/CC/C(C)=C/CCC(=O)OC/C=C(\C)CCC=C(C)C	inactive
Cc1cc(C)cc(N)c1	inactive
O=[N+]([O-])c1ccc(O/N=C/c2cc(Br)c(O)c(Br)c2)c([N+](=O)[O-])c1	inactive
C/C=C(/C(=C/C)c1ccc(O)cc1)c1ccc(O)cc1	inactive
